Here are results for 14 sequences from the supplement of paper PMC13392028.

The assay concerns PvIESI-1 RRM domain (Plasmodium vivax PVP01_0939900 aa 896-1203, GST fusion). Description: RBNS R-value (6-mer enrichment in protein-bound RNA vs input library) (ratio); higher = stronger binding preference; the methods of the paper give 50 / 100 / 500 nM protein instead. The procedure: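 RNA Bind-n-Seq: recombinant GST-tagged IESI-1 RRM domain was incubated at room temperature with a random 40-nt in vitro transcribed RNA library at 250, 500 or 1000 nM protein. Bound RNA was pulled down on glutathione beads and sequenced. R-value is the enrichment of each 6-mer in the bound RNA relative to the input library. Each 6-mer sits inside the random 40-mer context, not as an isolated oligo. Values are replicate 1 only.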

Regarding UUGAUC, the “RBNS R-value” by setting is: (protein concentration: 250 nM) 1.91; (protein concentration: 500 nM) 2.12; (protein concentration: 1000 nM) 2.1.
The like results for UGAUGC were, in that order, 3.72, 4.04 and 3.95.
The like results for UUGAUA were, in that order, 2.87, 3.36 and 3.32.
Taken in the same sequence, the figures for CUUGAU were 3.23, 3.65 and 3.49.
As for AUGAUU, the “RBNS R-value” (protein concentration: 250 nM) was found to be 4.49, the “RBNS R-value” (protein concentration: 500 nM) was 4.79 and the “RBNS R-value” (protein concentration: 1000 nM) is 4.59.
Taken in the same sequence, the figures for UGAUAG were 3, 3.35 and 3.29.
UGAUUC: the “RBNS R-value” is 3.85 (protein concentration: 250 nM), 4.13 (protein concentration: 500 nM) and 3.89 (protein concentration: 1000 nM).
In the case of UGAUGA, the “RBNS R-value” runs as follows: (protein concentration: 250 nM) 5.51; (protein concentration: 500 nM) 5.62; (protein concentration: 1000 nM) 5.25.
Regarding GACACC, the “RBNS R-value” was 1.46 (protein concentration: 250 nM), 1.66 (protein concentration: 500 nM) and 1.69 (protein concentration: 1000 nM).
Taken in the same sequence, the figures for GAUGAG were 2.33, 2.49 and 2.4.
The like results for GAUGGC were, in that order, 2.5, 2.55 and 2.36.
Taken in the same sequence, the figures for UGAUUA were 3.86, 4.25 and 4.11.
For GAUUGC, the “RBNS R-value” amounted to 2.21 (protein concentration: 250 nM), 2.33 (protein concentration: 500 nM) and 2.1 (protein concentration: 1000 nM).
The like results for GAUUGA were, in that order, 2.27, 2.42 and 2.29.
